# Data as given in PubChem BioAssay (NCATS).
# Unmarked numbers belong to inactive results. Inconclusive results are not listed. A call without a number means that no potency is given here. Activity calls are given as the source filed them. Unless noted, calls follow the shape of the dose curve; as a rule, active = well fitted curve in the direction sought with a large enough effect; inconclusive = small, poorly fitted or top-dose-only effect, or another doubt; inactive = no such curve, though single readings can be large; an effect the other way counts as inactive or inconclusive.
# How the values were obtained:
# [1] = Cellular Toxicity (caspase-3) Renal Proximal Tubule (AID 667);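 also: cells exposed to compound for 16 hours at 37 °C before detection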
# Procedure, shortened: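 In qHTS format, rat primary proximal tubule cells seeded at 1000 per well are exposed to compounds for 16 hours at 37 °C. An increase in Caspase-Glo 3/7 luminescence indicates caspase activation.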
# [2] = biological target: Cytochrome P450 3A4 (Homo sapiens) (UniProt P08684); experiment: qHTS Assay for Inhibitors and Substrates of Cytochrome P450 3A4 (AID 884); also: nearly all actives have a fitted effect of over 50% in size; also: potency is read from the fitted curve at half-maximal effect
# Chain of Cytochrome P450 3A4 (Homo sapiens) (P08684 whole entry, looked up): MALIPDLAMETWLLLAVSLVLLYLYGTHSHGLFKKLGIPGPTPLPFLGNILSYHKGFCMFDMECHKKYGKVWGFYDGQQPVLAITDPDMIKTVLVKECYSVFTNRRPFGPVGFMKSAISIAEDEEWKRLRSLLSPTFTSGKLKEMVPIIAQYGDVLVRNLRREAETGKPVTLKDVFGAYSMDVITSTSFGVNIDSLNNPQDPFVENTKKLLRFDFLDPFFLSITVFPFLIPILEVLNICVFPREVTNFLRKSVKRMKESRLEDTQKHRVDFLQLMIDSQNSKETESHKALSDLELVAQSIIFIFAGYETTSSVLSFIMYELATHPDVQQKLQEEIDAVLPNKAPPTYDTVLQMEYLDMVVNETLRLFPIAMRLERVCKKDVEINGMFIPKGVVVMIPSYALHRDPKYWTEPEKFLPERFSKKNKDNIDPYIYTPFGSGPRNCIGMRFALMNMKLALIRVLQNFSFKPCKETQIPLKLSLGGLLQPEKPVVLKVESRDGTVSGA
# Procedure, shortened: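 20 nM human CYP3A4 with 25 uM Luciferin-PPXE (at KM) in 200 mM KPO4, preincubated 10 min with compound; NADPH regeneration started a 60 min RT reaction. Luciferin detected by luminescence, normalized to 57 uM ketoconazole as full inhibition.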
# [3] = Cell Viability - LYMP2-001 (AID 921);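 also: cells exposed to compound for 24 h at 37 °C; nearly all actives have a fitted effect of over 70% in size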; also: potency is read from the fitted curve at half-maximal effect
# Procedure, shortened: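 qHTS, 1536-well; lymphoblastoid cells, 24 hr compound, 37 C; ATP by CellTiter-Glo, 30 min RT; luminescence; Hill-fit AC50.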
# [4] = biological target: Cytochrome P450 3A4 (Homo sapiens) (UniProt P08684); experiment: qHTS Assay for Activators of Cytochrome P450 3A4 (AID 885); also: nearly all actives have a fitted effect of over 65% in size
# Procedure, shortened: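 Human CYP3A4 (20 nM) with Luciferin-PPXE at 25 uM (its KM) in 200 mM KPO4; 10 min compound preincubation, then NADPH regeneration and 60 min reaction at RT. Luciferin read by luminescence; normalized to 57 uM ketoconazole full inhibition.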
# [5] = Confirmation and Secondary Assay for Modulators of Hemoglobin Beta Chain Splicing at IVS2 654 locus (AID 910);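 also: HeLa cells stably carrying EGFP split by mutant beta-globin IVS2-654 intron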;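 also: potency is read from the fitted curve at half-maximal effect; potency of activators that raise GFP signal by restoring correct splicing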
# Procedure, shortened: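 HeLa cells stably expressing EGFP interrupted by β-globin IVS2-654 intron, seeded overnight in Opti-MEM/2% FCS, then treated 2 days at 37 °C. Restored splicing read as total peak GFP intensity per well by laser scanning cytometry (488 nm excitation, 500–520 nm emission); 500 nM antisense PNA as control.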
# [6] = biological target: Guanine nucleotide-binding protein G(i) subunit alpha-1 (Homo sapiens) (UniProt P63096); experiment: qHTS Assay for Inhibitors of RGS12 GoLoco Motif Activity (Green Fluorophore) (AID 879);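 also: negative values mean loss of peptide binding seen as reduced polarization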
# Chain of Guanine nucleotide-binding protein G(i) subunit alpha-1 (Homo sapiens) (P63096 whole entry, looked up): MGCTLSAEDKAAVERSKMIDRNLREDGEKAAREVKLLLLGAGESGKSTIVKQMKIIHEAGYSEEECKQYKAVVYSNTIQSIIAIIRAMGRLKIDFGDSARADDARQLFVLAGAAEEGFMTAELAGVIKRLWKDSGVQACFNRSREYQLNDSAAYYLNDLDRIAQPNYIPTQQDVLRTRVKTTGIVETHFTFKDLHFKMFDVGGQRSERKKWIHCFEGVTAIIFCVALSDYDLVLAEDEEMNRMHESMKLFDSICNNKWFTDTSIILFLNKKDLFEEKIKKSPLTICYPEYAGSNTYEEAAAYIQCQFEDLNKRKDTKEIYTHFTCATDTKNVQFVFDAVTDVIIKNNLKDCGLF
# Procedure, shortened: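 Fluorescence polarization assay: 50 nM Gαi1 with 10 nM FITC-labeled RGS12 GoLoco peptide in 10 mM Tris pH 7.5, 150 mM NaCl, 0.1 mM GDP, 0.05% NP40, 10 min at room temperature with compound.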
# [7] = biological target: Cytochrome P450 2C19 (Homo sapiens) (UniProt P33261); experiment: qHTS Assay for Inhibitors and Substrates of Cytochrome P450 2C19 (AID 899); settings: recombinant CYP2C19, luciferin-H EGE luminescence; also: potency is read from the fitted curve at half-maximal effect; nearly all actives have a fitted effect of over 60% in size
# Chain of Cytochrome P450 2C19 (Homo sapiens) (P33261 whole entry, looked up): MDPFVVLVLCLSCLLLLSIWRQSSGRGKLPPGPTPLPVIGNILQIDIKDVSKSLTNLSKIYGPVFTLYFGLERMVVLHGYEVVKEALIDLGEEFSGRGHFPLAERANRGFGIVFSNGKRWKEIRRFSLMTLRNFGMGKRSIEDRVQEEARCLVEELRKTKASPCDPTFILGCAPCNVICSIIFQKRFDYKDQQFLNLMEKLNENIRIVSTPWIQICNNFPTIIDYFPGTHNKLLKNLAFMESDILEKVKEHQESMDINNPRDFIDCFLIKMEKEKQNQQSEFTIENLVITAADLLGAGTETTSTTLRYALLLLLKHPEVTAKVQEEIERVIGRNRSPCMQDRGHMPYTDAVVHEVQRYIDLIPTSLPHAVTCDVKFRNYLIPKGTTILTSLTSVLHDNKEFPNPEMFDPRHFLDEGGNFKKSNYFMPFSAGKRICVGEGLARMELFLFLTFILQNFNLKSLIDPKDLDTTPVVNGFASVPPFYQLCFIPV
# Procedure, shortened: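 Luminescent read-out of luciferin formed from Luciferin-H EGE (10uM, equal to KM). Enzyme 5nM in 50mM KPO4; compound added, 10 min at 37C, then NADPH regenerating system for 60 min at 37C. Full inhibition defined by 57uM ketoconazole.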
# [8] = qHTS Assay for Identification of Small Molecule Agonists for Hypoxia Response Element Signaling Pathway (AID 914; active = well fitted activation curve with a large enough effect in the signal ratio, with a control signal flat, not every such curve was filed as active; the % refers to the signal ratio); settings: ME-180 (cervical carcinoma) HRE-bla reporter, beta-lactamase ratio, CoCl2, 17 h; hits give high values
# Procedure, shortened: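 Reporter activity (beta-lactamase, CCF4 460nm/530nm ratio) in HRE-bla ME-180 cells is recorded after 17 h compound exposure with EC50 CoCl2 at 37 degrees Celsius. AC50 values come from titration data.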
smiles,measurement,setting,value
CC1=CCC2CC1C2(C)C (stereo not drawn),outcome,[1],inactive
same,Potency,[2],inactive
same,Potency,[3],inactive
Oc1ccc(/C=C/c2cc(O)cc(O)c2)cc1,outcome,[1],inactive
same,Potency,[3],inactive
OCc1ccccc1,outcome,[1],inactive
same,Potency,[2],inactive
same,Potency,[3],inactive
CC1=CC(=O)NS(=O)(=O)O1,outcome,[1],inactive
same,Potency,[2],inactive
same,Potency,[3],inactive
C[C@H](CCC(=O)O)[C@H]1CC[C@H]2[C@@H]3[C@H](O)C[C@@H]4C[C@H](O)CC[C@]4(C)[C@H]3C[C@H](O)[C@]12C,outcome,[1],inactive
same,Potency,[3],inactive
OCC(O)CO,outcome,[1],inactive
same,Potency,[2],inactive
same,Potency,[3],inactive
CCCCC,outcome,[1],inactive
same,Potency,[2],inactive
same,Potency,[3],inactive
OCl,outcome,[1],inactive
same,Potency,[2],inactive
same,Potency,[3],inactive
OC[C@H]1O[C@@H]2O[C@H]3[C@H](O)[C@@H](O)[C@@H](O[C@H]4[C@H](O)[C@@H](O)[C@@H](O[C@H]5[C@H](O)[C@@H](O)[C@@H](O[C@H]6[C@H](O)[C@@H](O)[C@@H](O[C@H]7[C@H](O)[C@@H](O)[C@@H](O[C@H]1[C@H](O)[C@H]2O)O[C@@H]7CO)O[C@@H]6CO)O[C@@H]5CO)O[C@@H]4CO)O[C@@H]3CO,outcome,[1],inactive
same,Potency,[2],inactive
same,Potency,[3],inactive
C/C=C/C=C/C(=O)O,outcome,[1],inactive
same,Potency,[2],inactive
same,Potency,[3],inactive
O.O.O.O.O.O.O.O=S(=O)([O-])[O-].[Co+2],outcome,[1],inactive
same,Potency,[2],inactive
CC(C)(C)CC(C)(C)c1ccc(OCCO)cc1,outcome,[1],inactive
same,Potency,[4],inactive
O=P(O)(O)O,outcome,[1],inactive
same,Potency,[2],inactive
same,Potency,[3],inactive
Nc1ccc(N=Nc2ccccc2)c(N)n1,outcome,[1],inactive
same,Potency,[4],inactive
same,Potency,[5],15.8 µM (active)
same,Potency,[3],inactive
C[C@H]1O[C@@H](O[C@H]2[C@@H](O)C[C@H](O[C@H]3[C@@H](O)C[C@H](O[C@H]4CC[C@@]5(C)[C@H](CC[C@@H]6[C@@H]5C[C@@H](O)[C@]5(C)[C@@H](C7=CC(=O)OC7)CC[C@]65O)C4)O[C@@H]3C)O[C@@H]2C)C[C@H](O)[C@@H]1O,outcome,[1],inactive
same,Potency,[2],inactive
same,Potency,[3],0.316 µM (active)
O=c1n(CC2CO2)c(=O)n(CC2CO2)c(=O)n1CC1CO1 (stereo not drawn),outcome,[1],inactive
same,Potency,[2],inactive
same,Potency,[3],31.6 µM (active)
CO/N=C(/C(=O)N[C@@H]1C(=O)N2C(C(=O)O)=C(COC(N)=O)CS[C@H]12)c1ccco1,outcome,[1],inactive
same,Potency,[2],inactive
same,Potency,[3],inactive
COC(=O)c1ccccc1O,outcome,[1],inactive
same,Potency,[2],inactive
same,Potency,[3],inactive
Cc1ncc[nH]1,outcome,[1],inactive
same,Potency,[2],inactive
same,Potency,[3],inactive
CC/C=C\C/C=C\C/C=C\CCCCCCCC(=O)O,outcome,[1],inactive
same,Potency,[2],15.8 µM (active)
same,Potency,[4],inactive
Nc1nccs1,outcome,[1],inactive
same,Potency,[2],inactive
same,Potency,[5],inactive
same,Potency,[3],inactive
Oc1cccc(O)c1O,outcome,[1],inactive
same,Potency,[2],inactive
same,Potency,[3],inactive
c1ccc2ccccc2c1,outcome,[1],inactive
same,Potency,[2],inactive
same,Potency,[3],inactive
OB(O)O,outcome,[1],inactive
same,Potency,[2],inactive
same,Potency,[3],inactive
NC(N)=O,outcome,[1],inactive
same,Potency,[2],inactive
same,Potency,[5],inactive
same,Potency,[3],inactive
CC(C)O,outcome,[1],inactive
same,Potency,[2],inactive
same,Potency,[3],inactive
CO,outcome,[1],inactive
same,Potency,[2],inactive
same,Potency,[3],inactive
Nc1ncnc2c1ncn2[C@H]1CC[C@@H](CO)O1,outcome,[1],inactive
same,Potency,[2],inactive
same,Potency,[5],inactive
same,Potency,[3],inactive
ClC(Cl)Cl,outcome,[1],inactive
same,Potency,[2],inactive
same,Potency,[3],inactive
Cc1ccc(S(=O)(=O)O)cc1C,outcome,[1],inactive
same,Potency,[2],inactive
same,Potency,[3],inactive
[O-][N+](=Nc1ccccc1)c1ccccc1,outcome,[1],inactive
same,Potency,[2],inactive
same,Potency,[3],inactive
CCCCO,outcome,[1],inactive
same,Potency,[2],inactive
same,Potency,[3],inactive
CCOC(C)OCC,outcome,[1],inactive
same,Potency,[2],inactive
same,Potency,[3],inactive
NCCN,outcome,[1],inactive
same,Potency,[2],inactive
same,Potency,[3],inactive
CC[C@H]1OC(=O)[C@H](C)[C@@H](O[C@H]2C[C@@](C)(OC)[C@@H](O)[C@H](C)O2)[C@H](C)[C@@H](O[C@@H]2O[C@H](C)C[C@H](N(C)C)[C@H]2O)[C@](C)(O)C[C@@H](C)CN(C)[C@H](C)[C@@H](O)[C@]1(C)O,outcome,[1],inactive
C[C@H](CCC(=O)O)[C@H]1CC[C@H]2[C@@H]3CC[C@@H]4C[C@H](O)CC[C@]4(C)[C@H]3C[C@H](O)[C@]12C,outcome,[1],inactive
Cc1cc(C)c(NC(=O)C[C@H](CC(=O)O)c2cccc3ccccc23)c(C(=O)N2CCC3(CCCC3)CC2)c1,outcome,[6],inactive
C[C@@](Cc1ccc(O)c(O)c1)(NN)C(=O)O,outcome,[6],inactive
Cc1cc(-c2ccc(N=Nc3ccc4c(S(=O)(=O)O)cc(S(=O)(=O)O)c(N)c4c3O)c(C)c2)ccc1N=Nc1ccc2c(S(=O)(=O)O)cc(S(=O)(=O)O)c(N)c2c1O,Potency,[7],199 nM (active)
Cc1cccc(C)c1NC(=O)C1CCCCN1C (stereo not drawn),activation,[8],5.97%
